PubChem BioAssay AID651784 (National Center for Advancing Translational Sciences (NCATS), 2012)
Results filed as inconclusive are left out. Active and inactive are the calls of the source. The call rests on the fitted dose curve; in most records, active means well fitted inhibition curve with a large enough effect; inconclusive means small, poorly fitted or top-dose-only effect; inactive means no such curve, though single readings can be large or run the other way.

assay: Acumen qHTS Assay for Inhibitors of the mTORC1 Signaling Pathway in MEF (Tsc2-/-, p53-/-) Cells: Hit Validation; details: Acumen imaging; activity change, negative = inhibition: at 37.3 µM (top of the series);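 further: phospho-rpS6 Ser235/236 immunofluorescence normalized to propidium iodide cell count; nearly all actives have a fitted effect of over 65% in size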;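 on activity change, negative = inhibition: cells exposed to compound for 24 hours; plate controls were DMSO for no effect and 7.5 nM rapamycin control for full effect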
Potency means the concentration at half of the fitted maximal effect.

Point of comparison: `CS(=O)(=O)CCNCc1ccc(-c2ccc3ncnc(Nc4ccc(OCc5cccc(F)c5)c(Cl)c4)c3c2)o1`, activity change, negative = inhibition 5.21%. Against it:
- Cc1cccc(N2CCN(C(=O)C3CCN(C(=O)c4cc5sccc5n4C)CC3)CC2C)c1 (stereo not drawn) — lower, -39.1%
- Cc1cccc(-c2nc3c(cnn3-c3ccccc3)c(=O)n2-c2ccc(Br)cc2)c1 — lower, -37.3%
- Cc1nn(CCCC(=O)NCc2cccc(Cl)c2)c(=O)c2c1sc1ccccc12 — lower, -2.73%
- COc1ccc(CCNC(=O)C(C)n2nc(C)c3sc4ccccc4c3c2=O)c(OC)c1 (stereo not drawn) — lower, -17.7%
- COc1ccc(S(=O)(=O)Nc2ccc3oc4c(c3c2)CCCC4)cc1 — lower, 1.17%
- COc1ccc(CNC(=O)c2nc(S(=O)(=O)Cc3ccccc3)ncc2Cl)cc1 — lower, -99.8%
- Cc1cccc(-n2nnnc2S(C)(=O)=O)c1 — lower, -92%
- CCc1ccc(-n2c(=O)c3c4c(sc3n(CC(=O)c3ccc(F)cc3)c2=O)CCC4)cc1 — lower, -153%
- Cc1cccc(C(=O)Nc2c(C(=O)NCc3ccc(Cl)cc3)sc3nc(C)cc(C)c23)c1 — lower, -92.4%
- CCOc1cc(CNc2ccc(O)cc2)cc(Cl)c1OCc1ccccc1 — lower, -9.52%
- Cc1cccc(CSCCNC(=O)CN(c2ccccc2)S(=O)(=O)N(C)C)c1 — lower, 3.74%
- Cc1ccc(NC(=O)c2c(NC(=O)C(F)(F)F)sc3c2CCCCC3)cc1 — lower, -36.6%
- COC(=O)c1cc2sc(C)cc2n1Cc1ccccc1 — lower, -16.6%
- O=S(=O)(NCC(c1ccco1)N1CCN(c2ccc(F)cc2)CC1)c1ccccc1 (stereo not drawn) — higher, 12.9%
- CCc1ccc(CN(Cc2ccco2)C(=O)c2cc(-c3ccc(C)c(F)c3)on2)cc1 — lower, -10.4%
- Cc1ccc(C(=O)c2cn(CC(=O)NCc3ccccc3Cl)c3nc(C)ccc3c2=O)cc1 — lower, -14.2%
- Cc1nnc(C(=O)NC(C)(C)c2nc(C(=O)NCc3ccc(F)cc3)c(O)c(=O)n2C)o1 — lower, -4.28%
- COc1ccc2nc(NC(=O)c3nc(S(=O)(=O)Cc4ccccc4F)ncc3Cl)sc2c1 — lower, -106%
- CCC(C)n1c(SCc2c(F)cccc2Cl)nc2ccsc2c1=O (stereo not drawn) — lower, -45.2%
- Cc1oc(-c2ccccc2F)nc1Cn1c(SCc2cccc(Cl)c2)nc2ccncc21 — lower, -12.7%
- O=C(c1ccco1)n1nc(-c2ccc(Cl)cc2)nc1NCc1ccccc1 — lower, -47.3%
- CCCN1C(=O)C(Cc2nc3ccccc3c(=O)n2CC)c2cc(Br)ccc21 (stereo not drawn) — lower, 4.78%
- CC(C)c1nnc(NC(=O)c2nc(S(=O)(=O)Cc3ccccc3)ncc2Cl)s1 — lower, -86.2%
- CCCN1C(=O)C(Cc2nc3ccccc3c(=O)n2CC)c2ccccc21 (stereo not drawn) — lower, -1.87%
- CC(C(=O)NCc1cccc(Br)c1)n1ncn2cccc2c1=O (stereo not drawn) — lower, 1.66%
- CCOc1ccc(Nc2nc(-c3cccc(Cl)c3)c3c(n2)-c2ccccc2OC3)cc1 — higher, 6.48%
- CC(C)Oc1ccc(CNC(=O)c2ccc3nc(SCc4ccc(F)cc4)n(C)c3c2)cc1 — lower, -8.96%

In the case of `COc1cc(Cl)c(C)cc1Nc1c2c(nc3ccccc13)CCC2`, the Potency is reported as 0.927 µM (active).
For `Cc1ccc(Nc2nc(C(N)=O)c(NC(=O)c3ccccc3Br)s2)cc1`, the Potency was 5.85 µM (active).
For `COc1cc(C(=O)Nc2ccc(NC(=O)c3ccc(C(C)(C)C)cc3)cc2)cc(OC)c1OC`, the Potency was 10.4 µM (active).
For `COC(=O)CN1C(=O)C(C)(C)c2cc(S(=O)(=O)Nc3ccc(Br)cc3F)ccc21`, the Potency was 9.27 µM (active).
With `CCCCn1c(=N)n(CCOc2ccccc2OC)c2ccccc21` the Potency was 4.65 µM (active).
For `Cc1ccc(-c2csc(-c3cc4c([nH]c3=O)CC(c3ccccc3)CC4=O)n2)cc1` (stereo not drawn), the Potency was 0.927 µM (active).
In the case of `COc1ccc(Nc2cc(C)nc(-n3nc(C)cc3C)n2)cc1Cl`, the Potency is reported as 0.147 µM (active).
For `CCN(CC)CCNC(=O)c1cc(-c2ccc(Br)s2)nc2ccccc12`, the Potency was 11.7 µM (active).
For `CCS(=O)(=O)c1oc(-c2ccc(F)cc2)nc1S(=O)(=O)c1ccc(Br)cc1`, the Potency was 4.14 µM (active).
With `Cc1cc(C)c(NC(=O)Cn2c(=O)n(Cc3ccc(C(=O)NCc4ccc5c(c4)OCO5)cc3)c(=O)c3ccccc32)c(C)c1` the Potency was 5.85 µM (active).
